From ChEMBL document CHEMBL5724796, “Tm Shift (DSF) assay results for EUbOPEN Chemogenomics Library” (2024)

How the values were obtained:
Conditions in all cases: Compound concentration 20.0 uM
[1] = molecular target: Tyrosine-protein kinase ABL1 (Homo sapiens) (UniProt P00519)
[2] = molecular target: Bromodomain-containing protein 4 (Homo sapiens) (UniProt O60885)
[3] = molecular target: Cyclin-dependent kinase 2 (Homo sapiens) (UniProt P24941)
[4] = molecular target: Casein kinase I isoform delta (Homo sapiens) (UniProt P48730)
Sequence of Casein kinase I isoform delta (Homo sapiens) (P48730 whole entry, looked up, canonical isoform): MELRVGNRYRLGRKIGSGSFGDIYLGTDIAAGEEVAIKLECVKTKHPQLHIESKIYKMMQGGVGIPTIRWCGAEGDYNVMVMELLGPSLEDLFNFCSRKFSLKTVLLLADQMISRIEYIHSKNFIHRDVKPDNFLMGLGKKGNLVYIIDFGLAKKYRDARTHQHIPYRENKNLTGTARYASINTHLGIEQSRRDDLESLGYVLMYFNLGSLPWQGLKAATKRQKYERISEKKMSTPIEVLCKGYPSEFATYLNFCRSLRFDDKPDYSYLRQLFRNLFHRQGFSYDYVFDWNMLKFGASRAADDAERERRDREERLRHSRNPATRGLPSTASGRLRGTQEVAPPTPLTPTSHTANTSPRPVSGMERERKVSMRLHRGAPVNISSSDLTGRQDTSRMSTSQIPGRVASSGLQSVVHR

[5] = molecular target: Glycogen synthase kinase-3 beta (Homo sapiens) (UniProt P49841)
Sequence of Glycogen synthase kinase-3 beta (Homo sapiens) (P49841 whole entry, looked up): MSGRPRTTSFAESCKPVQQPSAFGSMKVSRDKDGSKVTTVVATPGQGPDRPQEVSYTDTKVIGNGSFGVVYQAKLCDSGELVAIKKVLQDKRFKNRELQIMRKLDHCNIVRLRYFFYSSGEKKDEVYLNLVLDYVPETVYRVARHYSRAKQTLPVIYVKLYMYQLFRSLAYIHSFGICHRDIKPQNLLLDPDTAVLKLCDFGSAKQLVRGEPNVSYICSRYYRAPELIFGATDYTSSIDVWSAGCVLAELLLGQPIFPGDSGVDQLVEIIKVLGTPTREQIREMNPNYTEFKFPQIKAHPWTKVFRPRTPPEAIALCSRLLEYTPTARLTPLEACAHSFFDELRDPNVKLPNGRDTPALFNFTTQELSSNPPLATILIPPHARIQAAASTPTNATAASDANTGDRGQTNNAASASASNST

[6] = molecular target: Mitogen-activated protein kinase 1 (Homo sapiens) (UniProt P28482)
Sequence of Mitogen-activated protein kinase 1 (Homo sapiens) (P28482 whole entry): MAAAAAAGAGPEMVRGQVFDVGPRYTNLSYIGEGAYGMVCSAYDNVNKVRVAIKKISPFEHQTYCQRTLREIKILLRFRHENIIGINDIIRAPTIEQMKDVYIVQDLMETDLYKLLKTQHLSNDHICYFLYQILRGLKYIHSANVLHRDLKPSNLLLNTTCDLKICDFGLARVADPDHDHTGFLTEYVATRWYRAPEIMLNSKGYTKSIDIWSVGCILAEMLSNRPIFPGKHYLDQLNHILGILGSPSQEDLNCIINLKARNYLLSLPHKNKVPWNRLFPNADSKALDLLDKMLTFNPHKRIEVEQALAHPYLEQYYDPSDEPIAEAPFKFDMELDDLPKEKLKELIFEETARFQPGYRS

[7] = molecular target: T1, Aurora kinase A (Homo sapiens) (UniProt O14965)
T1 sequence (whole entry): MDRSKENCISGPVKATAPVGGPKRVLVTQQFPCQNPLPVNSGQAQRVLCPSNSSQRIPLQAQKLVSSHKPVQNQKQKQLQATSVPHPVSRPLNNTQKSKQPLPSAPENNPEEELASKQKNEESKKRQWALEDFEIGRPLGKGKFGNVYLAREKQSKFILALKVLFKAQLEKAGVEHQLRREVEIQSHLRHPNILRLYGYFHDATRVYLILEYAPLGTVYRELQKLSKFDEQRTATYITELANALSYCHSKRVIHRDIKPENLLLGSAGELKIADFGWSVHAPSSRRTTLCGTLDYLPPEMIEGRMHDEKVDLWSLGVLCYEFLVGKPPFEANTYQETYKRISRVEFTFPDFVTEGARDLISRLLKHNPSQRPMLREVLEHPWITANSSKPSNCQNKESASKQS

[8] = molecular target: T2, Transcription intermediary factor 1-alpha (Homo sapiens) (UniProt O15164)
T2 sequence (whole entry): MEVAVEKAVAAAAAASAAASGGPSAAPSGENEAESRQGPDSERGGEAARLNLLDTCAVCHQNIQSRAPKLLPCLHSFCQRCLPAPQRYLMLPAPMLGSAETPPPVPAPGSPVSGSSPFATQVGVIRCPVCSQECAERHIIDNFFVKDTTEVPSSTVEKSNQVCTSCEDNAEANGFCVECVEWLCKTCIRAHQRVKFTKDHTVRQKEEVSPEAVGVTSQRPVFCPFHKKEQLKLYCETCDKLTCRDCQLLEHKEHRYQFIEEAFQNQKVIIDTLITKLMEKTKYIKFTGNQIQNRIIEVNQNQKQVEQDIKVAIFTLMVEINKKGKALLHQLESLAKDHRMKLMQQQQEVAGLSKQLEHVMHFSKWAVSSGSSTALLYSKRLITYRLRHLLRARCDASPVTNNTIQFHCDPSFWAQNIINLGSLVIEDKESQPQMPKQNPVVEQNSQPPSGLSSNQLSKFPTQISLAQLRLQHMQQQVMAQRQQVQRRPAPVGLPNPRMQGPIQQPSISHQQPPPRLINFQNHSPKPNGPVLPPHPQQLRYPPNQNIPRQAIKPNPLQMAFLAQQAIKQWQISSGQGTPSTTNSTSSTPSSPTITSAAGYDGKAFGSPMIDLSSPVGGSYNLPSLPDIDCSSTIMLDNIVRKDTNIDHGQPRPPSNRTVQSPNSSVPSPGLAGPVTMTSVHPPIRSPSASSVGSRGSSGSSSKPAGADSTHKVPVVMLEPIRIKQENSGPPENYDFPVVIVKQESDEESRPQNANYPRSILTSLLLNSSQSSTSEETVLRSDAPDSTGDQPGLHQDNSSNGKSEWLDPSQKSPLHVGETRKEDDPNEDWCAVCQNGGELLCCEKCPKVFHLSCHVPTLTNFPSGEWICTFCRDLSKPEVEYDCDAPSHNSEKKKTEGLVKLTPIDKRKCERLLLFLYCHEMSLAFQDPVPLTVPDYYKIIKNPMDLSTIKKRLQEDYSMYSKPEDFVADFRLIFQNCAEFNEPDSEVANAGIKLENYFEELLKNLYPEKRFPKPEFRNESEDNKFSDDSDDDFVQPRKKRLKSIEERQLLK

Sequence of Tyrosine-protein kinase ABL1 (Homo sapiens) (P00519 whole entry): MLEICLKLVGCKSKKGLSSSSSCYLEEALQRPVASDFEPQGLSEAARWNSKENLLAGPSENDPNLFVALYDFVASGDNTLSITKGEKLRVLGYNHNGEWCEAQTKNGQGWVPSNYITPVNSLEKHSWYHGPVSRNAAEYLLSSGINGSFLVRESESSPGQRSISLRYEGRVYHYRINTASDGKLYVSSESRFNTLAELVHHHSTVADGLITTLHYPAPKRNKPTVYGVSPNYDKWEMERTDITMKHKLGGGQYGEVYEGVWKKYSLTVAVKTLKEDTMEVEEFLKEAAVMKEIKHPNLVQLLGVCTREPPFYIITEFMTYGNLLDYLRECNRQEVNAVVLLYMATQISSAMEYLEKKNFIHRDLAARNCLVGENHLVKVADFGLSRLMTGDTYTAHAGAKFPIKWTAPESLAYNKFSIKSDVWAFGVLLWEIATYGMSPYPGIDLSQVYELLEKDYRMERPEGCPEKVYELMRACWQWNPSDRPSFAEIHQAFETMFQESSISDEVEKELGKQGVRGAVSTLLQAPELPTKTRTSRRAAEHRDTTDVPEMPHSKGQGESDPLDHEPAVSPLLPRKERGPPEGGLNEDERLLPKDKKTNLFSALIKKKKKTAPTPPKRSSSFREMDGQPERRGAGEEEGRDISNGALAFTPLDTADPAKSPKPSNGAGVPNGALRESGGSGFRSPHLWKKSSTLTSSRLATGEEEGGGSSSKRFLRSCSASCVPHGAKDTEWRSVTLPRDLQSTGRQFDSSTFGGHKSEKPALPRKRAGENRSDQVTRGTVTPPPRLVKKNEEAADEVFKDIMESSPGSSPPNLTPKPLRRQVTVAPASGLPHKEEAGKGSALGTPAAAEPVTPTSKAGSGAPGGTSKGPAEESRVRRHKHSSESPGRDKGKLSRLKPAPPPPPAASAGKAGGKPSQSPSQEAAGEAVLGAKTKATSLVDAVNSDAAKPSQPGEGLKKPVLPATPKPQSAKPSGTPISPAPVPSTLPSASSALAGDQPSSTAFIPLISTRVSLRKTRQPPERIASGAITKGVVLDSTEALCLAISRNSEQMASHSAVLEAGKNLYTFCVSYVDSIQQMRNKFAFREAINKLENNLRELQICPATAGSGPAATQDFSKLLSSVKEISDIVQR

| Structure (SMILES) | ΔTm [1] | ΔTm [2] | ΔTm [3] | ΔTm [4] | ΔTm [5] | ΔTm [6] | ΔTm [7] | ΔTm [8] |
| --- | --- | --- | --- | --- | --- | --- | --- | --- |
| CC(C)(CNC(=O)c1cccc(-c2noc(C(F)(F)F)n2)c1)c1coc(-c2ccccc2)n1 | 0.61 °C | -3.84 °C | 0.39 °C | 0.45 °C | -8.42 °C | -3.6 °C | -2.8 °C | -1.82 °C |
| CCCC1O[C@@H]2C[C@H]3[C@@H]4CCC5=CC(=O)C=C[C@]5(C)[C@H]4[C@@H](O)C[C@]3(C)[C@]2(C(=O)CO)O1 (stereo partly specified) | 0.48 °C | -1.67 °C | 0.01 °C | -0.03 °C | -0.4 °C | -0.27 °C | -0.16 °C | -0.81 °C |
| Cn1ncc2c(-c3c(-c4ccc(F)cn4)nn4c3COC(C)(C)C4)ccnc21 | 0.22 °C | 0.28 °C | -0.29 °C | 1.41 °C | -0.58 °C | 0.32 °C | -1.67 °C | -1.33 °C |
| N#Cc1cc2cc(CN3CCC(Nc4ncnc5sc(CC(F)(F)F)cc45)CC3)ccc2[nH]1 | 0.42 °C | 1.04 °C | 0.06 °C | 1.89 °C | -0.5 °C | 0.61 °C | -0.57 °C | 1.28 °C |
| CS(=O)(=O)c1ccc(Oc2cc(F)cc(C#N)c2)c2c1[C@H](O)[C@H](F)[C@@H]2F | 0.05 °C | 2.78 °C | 0.17 °C | -0.33 °C | -0.61 °C | 0.64 °C | -2.09 °C | 1.99 °C |
| COC[C@@H]1CCCN1S(=O)(=O)c1ccc2c(c1)C(=O)C(=O)N2 | 0.35 °C | -1.47 °C | -0.41 °C | 0.01 °C | -0.2 °C | -0.37 °C | -0.97 °C | -0.89 °C |
| Cc1nc2ccccn2c1C(=O)CN1CCN(c2ccc(F)cn2)CC1 | -0.05 °C | 0.87 °C | 0.63 °C | -0.29 °C | -0.25 °C | 0.11 °C | -1.47 °C | 0.7 °C |
| CC(=O)O[C@]1(C(C)=O)CC[C@H]2[C@@H]3CCC4=CC(=O)CCC4=C3[C@@H](c3ccc(N(C)C)cc3)C[C@@]21C | 0.29 °C | -2.72 °C | -0.32 °C | 0.22 °C | -0.83 °C | -0.05 °C | -1.14 °C | -1.79 °C |
| CCn1ncc2c(NC3CCOCC3)c(-c3nnc(Cc4sc(C)nc4C)o3)cnc21 | 0.37 °C | -1.68 °C | -0.03 °C | 0.21 °C | -0.23 °C | 0.54 °C | -2.35 °C | 0.22 °C |
| C[C@@H](Oc1ccc(CNC(=O)c2cccnc2Oc2ccc3c(c2)OCO3)c(F)c1)C(=O)O | 0.69 °C | -1.71 °C | 0.09 °C | -0.5 °C | -0.12 °C | 0.23 °C | -1.52 °C | -0.05 °C |
| CCOc1ccc(Cc2cc([C@@H]3O[C@H](CO)[C@@H](O)[C@H](O)[C@H]3O)ccc2Cl)cc1 | 0.64 °C | -1.76 °C | -0.13 °C | -0.16 °C | -0.82 °C | 0.08 °C | -2.13 °C | -0.07 °C |
| CC/C(=C(/CC)c1ccc(O)cc1)c1ccc(O)cc1 | -0.96 °C | -4.78 °C | -5.57 °C | -0.81 °C | -3.54 °C | -12.2 °C | -1.78 °C | 1.49 °C |
| N=C(N)N/N=C/c1cccc(Cl)c1Cl | 0.36 °C | -1.26 °C | -0.05 °C | 0.55 °C | -0.98 °C | 0.2 °C | -0.81 °C | -0.47 °C |
| CS(=O)(=O)c1ccc(Oc2cc(F)cc(C#N)c2)c2c1C(O)C(F)C2 (stereo unspecified) | 0.53 °C | -2.49 °C | 0.01 °C | -0.13 °C | -0.04 °C | 0.54 °C | -2.47 °C | -0.39 °C |
| OC[C@H]1O[C@@H](c2ccc(Cl)c(Cc3ccc(OCCOC4CC4)cc3)c2)[C@H](O)[C@@H](O)[C@@H]1O | 0.7 °C | -2.67 °C | 0.19 °C | -1.19 °C | -0.38 °C | 0.15 °C | -2.84 °C | 0.19 °C |
| O=C(CCl)Nc1ccc(S(=O)(=O)c2ccc(NC(=O)CCl)cc2)cc1 | 1.36 °C | -1.5 °C | 0 °C | 0.55 °C | 0.48 °C | -1.61 °C | -0.12 °C | 0.36 °C |
| Cc1cc(C)nc(SCC(=O)Nc2ncc(Cc3cccc(OCc4cn(Cc5ccccc5)nn4)c3)s2)n1 | -4.58 °C | -6.78 °C | -3.98 °C | -2.38 °C | -0.77 °C | 0.65 °C | -2.36 °C | 3.08 °C |
| N#Cc1ccc(-c2csc(NN=C3CCCC3)n2)cc1 | 1.02 °C | -1.71 °C | -3.5 °C | 0.34 °C | -3.93 °C | -0.09 °C | -0.22 °C | -1.63 °C |
| CC(C)N(C[C@H]1O[C@@H](n2cnc3c(N)ncnc32)[C@H](O)[C@@H]1O)[C@H]1C[C@@H](CCc2nc3cc(C(C)(C)C)ccc3[nH]2)C1 | 0.52 °C | -1.59 °C | 0.63 °C | 0.57 °C | -0.47 °C | -0.02 °C | 0.32 °C | -0.97 °C |
| O=C(C=Cc1ccc(O)cc1)c1ccc(O)cc1O | 6.6 °C | 1.51 °C | 1.64 °C | 1.31 °C | 2.87 °C | 1.33 °C | 1.81 °C | -0.03 °C |
| Cc1cc(OCc2nnc(SC3CCCC3)n2-c2cccnc2)ccc1-c1ccc(S(C)(=O)=O)cc1 | -1.4 °C | -2.52 °C | 0.2 °C | -0.2 °C | -4.14 °C | 0 °C | -1.26 °C | 0.18 °C |
| CC(C)[C@@H]1C(=O)N(S(C)(=O)=O)[C@@H]2CCN(C(=O)/C=C/CN3CCCCC3)[C@H]21 | 0.18 °C | -2.34 °C | 0.22 °C | 0.11 °C | -1.7 °C | 0.03 °C | -0.54 °C | -1.12 °C |
